The values below come from ChEMBL document CHEMBL2218924, “A broad activity screen in support of a chemogenomic map for kinase signalling research and drug discovery” (Biochem J, 2013).

The target in assay [1] is Tyrosine-protein kinase SYK (Homo sapiens) (UniProt P43405). The settings on record: at 10 µM.
For assay [2], the target named is T1, Mitogen-activated protein kinase kinase kinase 7 (Homo sapiens) (UniProt O43318).
T1 sequence (whole entry): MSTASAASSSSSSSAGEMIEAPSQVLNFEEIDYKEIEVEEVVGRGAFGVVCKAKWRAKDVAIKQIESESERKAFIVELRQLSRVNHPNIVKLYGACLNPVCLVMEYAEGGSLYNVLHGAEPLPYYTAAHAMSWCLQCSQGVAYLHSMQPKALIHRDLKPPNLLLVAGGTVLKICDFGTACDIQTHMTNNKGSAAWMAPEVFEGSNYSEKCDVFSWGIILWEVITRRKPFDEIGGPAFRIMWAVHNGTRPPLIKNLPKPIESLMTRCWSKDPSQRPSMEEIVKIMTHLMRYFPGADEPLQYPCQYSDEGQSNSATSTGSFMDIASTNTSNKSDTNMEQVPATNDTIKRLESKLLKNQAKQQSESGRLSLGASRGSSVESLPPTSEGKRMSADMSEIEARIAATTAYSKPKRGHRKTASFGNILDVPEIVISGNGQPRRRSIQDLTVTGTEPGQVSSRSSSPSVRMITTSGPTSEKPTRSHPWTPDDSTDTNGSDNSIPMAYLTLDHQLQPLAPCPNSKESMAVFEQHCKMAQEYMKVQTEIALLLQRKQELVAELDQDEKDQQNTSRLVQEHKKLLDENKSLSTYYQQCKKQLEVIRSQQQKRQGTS
The settings on record: at 1 µM.

Assay [3] addresses T1, Mitogen-activated protein kinase kinase kinase 7 (Homo sapiens). To be noted: at 10 µM.
In assay [4] the target is T2, Serine/threonine-protein kinase TAO1 (Homo sapiens) (UniProt Q7L7X3).
T2 sequence (whole entry): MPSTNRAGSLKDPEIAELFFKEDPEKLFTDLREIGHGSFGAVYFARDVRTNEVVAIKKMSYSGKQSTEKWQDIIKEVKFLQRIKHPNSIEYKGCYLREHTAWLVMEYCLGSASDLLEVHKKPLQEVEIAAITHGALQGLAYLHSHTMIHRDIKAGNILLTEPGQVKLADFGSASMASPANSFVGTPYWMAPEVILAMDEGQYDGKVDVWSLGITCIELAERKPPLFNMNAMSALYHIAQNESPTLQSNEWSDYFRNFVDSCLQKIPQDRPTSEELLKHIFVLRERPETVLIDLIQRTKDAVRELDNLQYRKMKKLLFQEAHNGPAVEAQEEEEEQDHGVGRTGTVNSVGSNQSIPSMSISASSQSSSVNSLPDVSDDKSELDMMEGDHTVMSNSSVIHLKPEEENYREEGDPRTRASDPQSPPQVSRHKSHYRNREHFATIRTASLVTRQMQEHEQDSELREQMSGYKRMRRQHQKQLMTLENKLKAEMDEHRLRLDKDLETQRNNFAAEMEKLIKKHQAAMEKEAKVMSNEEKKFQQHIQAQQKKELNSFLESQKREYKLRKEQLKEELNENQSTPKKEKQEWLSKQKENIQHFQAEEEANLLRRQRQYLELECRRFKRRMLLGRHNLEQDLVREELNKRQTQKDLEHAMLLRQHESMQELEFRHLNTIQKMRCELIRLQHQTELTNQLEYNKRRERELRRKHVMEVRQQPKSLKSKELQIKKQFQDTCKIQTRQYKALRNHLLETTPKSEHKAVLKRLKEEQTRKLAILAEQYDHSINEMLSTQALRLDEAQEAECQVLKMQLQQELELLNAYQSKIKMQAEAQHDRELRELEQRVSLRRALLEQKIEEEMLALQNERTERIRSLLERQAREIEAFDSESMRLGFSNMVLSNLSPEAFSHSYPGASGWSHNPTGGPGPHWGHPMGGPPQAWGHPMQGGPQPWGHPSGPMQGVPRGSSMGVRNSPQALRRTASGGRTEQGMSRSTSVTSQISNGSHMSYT
To be noted: at 1 µM.

In assay [5] the target is T2, Serine/threonine-protein kinase TAO1 (Homo sapiens). To be noted: at 10 µM.
The target in assay [6] is T3, Serine/threonine-protein kinase TAO2 (Homo sapiens) (UniProt Q9UL54).
T3 sequence (whole entry): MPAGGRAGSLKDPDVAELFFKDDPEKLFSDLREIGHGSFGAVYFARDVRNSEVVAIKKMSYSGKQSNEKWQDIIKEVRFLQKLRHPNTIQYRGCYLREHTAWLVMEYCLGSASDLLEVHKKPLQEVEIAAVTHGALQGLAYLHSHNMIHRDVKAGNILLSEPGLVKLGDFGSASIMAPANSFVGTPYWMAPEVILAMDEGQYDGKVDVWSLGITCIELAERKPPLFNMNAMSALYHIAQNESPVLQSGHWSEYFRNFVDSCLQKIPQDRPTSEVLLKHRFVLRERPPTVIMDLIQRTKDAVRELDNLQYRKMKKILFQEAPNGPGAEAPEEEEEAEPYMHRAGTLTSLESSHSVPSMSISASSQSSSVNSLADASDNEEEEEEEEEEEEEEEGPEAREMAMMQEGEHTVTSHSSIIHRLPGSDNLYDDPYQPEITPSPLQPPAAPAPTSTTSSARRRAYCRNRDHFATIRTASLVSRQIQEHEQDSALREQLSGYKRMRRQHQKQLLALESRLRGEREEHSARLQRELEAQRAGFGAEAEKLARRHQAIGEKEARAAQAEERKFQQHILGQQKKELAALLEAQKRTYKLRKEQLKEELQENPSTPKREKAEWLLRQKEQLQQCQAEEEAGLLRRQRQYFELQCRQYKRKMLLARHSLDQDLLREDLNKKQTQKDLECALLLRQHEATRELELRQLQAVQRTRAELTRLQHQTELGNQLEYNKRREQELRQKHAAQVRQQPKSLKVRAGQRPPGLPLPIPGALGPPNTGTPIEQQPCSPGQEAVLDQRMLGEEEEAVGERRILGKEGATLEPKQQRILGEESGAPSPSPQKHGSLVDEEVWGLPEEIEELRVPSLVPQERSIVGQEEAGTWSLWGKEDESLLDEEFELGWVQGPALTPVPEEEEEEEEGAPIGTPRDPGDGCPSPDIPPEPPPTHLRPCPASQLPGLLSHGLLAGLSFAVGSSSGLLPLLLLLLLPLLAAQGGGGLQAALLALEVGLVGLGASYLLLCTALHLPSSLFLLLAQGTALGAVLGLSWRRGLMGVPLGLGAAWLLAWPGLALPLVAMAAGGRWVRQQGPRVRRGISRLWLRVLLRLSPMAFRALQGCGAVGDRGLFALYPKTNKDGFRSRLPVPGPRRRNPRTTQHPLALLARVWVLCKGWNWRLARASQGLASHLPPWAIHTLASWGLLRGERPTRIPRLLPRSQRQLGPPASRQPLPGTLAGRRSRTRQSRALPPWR
To be noted: at 1 µM.

Assay [7] deals with T3, Serine/threonine-protein kinase TAO2 (Homo sapiens). To be noted: at 10 µM.
The target in assay [8] is T4, Serine/threonine-protein kinase TAO3 (Homo sapiens) (UniProt Q9H2K8).
T4 sequence (whole entry): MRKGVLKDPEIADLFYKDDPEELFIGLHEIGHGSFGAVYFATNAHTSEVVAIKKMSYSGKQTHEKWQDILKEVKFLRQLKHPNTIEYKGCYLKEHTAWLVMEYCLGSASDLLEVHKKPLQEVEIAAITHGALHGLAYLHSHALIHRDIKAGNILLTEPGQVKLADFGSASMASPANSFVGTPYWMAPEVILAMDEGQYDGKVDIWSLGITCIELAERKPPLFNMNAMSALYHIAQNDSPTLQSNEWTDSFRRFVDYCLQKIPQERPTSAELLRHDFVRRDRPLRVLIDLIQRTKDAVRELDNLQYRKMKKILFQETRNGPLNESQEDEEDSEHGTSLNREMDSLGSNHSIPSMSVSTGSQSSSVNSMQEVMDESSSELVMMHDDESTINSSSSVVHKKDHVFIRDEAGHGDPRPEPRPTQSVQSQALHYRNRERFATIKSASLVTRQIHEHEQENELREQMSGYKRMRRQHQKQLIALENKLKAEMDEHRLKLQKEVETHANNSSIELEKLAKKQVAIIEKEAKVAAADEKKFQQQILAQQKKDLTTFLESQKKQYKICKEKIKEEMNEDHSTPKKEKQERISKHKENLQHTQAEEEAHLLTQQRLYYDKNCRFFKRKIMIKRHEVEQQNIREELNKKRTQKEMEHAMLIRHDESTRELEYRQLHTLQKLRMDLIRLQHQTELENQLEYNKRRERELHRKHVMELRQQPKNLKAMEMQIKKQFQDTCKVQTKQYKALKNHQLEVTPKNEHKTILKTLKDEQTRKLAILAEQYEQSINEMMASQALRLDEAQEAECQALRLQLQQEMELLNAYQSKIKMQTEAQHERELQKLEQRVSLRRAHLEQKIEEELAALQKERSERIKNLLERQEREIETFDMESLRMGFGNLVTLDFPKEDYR
The settings on record: at 1 µM.

The target of assay [9] is T4, Serine/threonine-protein kinase TAO3 (Homo sapiens). To be noted: at 10 µM.
In assay [10] the target is T5, Serine/threonine-protein kinase TBK1 (Homo sapiens) (UniProt Q9UHD2).
T5 sequence (whole entry): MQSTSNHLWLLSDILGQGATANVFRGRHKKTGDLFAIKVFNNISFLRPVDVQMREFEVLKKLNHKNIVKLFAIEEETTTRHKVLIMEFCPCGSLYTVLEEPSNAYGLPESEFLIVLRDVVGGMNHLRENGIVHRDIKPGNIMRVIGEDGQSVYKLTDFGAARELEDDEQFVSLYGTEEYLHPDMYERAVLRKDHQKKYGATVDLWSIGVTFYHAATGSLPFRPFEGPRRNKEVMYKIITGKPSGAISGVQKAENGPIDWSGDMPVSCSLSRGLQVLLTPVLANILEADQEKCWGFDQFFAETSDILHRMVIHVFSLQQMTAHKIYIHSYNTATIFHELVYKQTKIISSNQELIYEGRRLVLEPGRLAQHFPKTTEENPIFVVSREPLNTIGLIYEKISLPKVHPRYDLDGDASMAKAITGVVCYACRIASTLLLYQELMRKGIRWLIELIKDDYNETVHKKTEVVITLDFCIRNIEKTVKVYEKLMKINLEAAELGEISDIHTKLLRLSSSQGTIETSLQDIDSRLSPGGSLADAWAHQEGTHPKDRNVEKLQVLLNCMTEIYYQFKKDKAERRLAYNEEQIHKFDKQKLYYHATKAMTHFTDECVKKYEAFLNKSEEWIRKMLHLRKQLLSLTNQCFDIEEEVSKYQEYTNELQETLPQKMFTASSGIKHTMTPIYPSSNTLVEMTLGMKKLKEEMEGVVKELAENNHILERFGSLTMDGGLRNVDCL
The settings on record: at 1 µM.

For `Cc1ccc(S(=O)(=O)/C=C/C#N)cc1`, the residual activity in assay [1] is 109%; in assay [2] it was 96%; in [3], 88%; in assay [4], 94%; in assay [5], 87%; in [6], 88%. For the same compound, the residual activity in [7] stood at 109%; in assay [8], 92%; in assay [9], 98%; in assay [10] it was 87%.
